Source: PubChem BioAssay (National Center for Advancing Translational Sciences (NCATS))
A selection: hits, their analogues and other compounds. The true share with any hit is near 3.8%.
KAT2A inh: qHTS Assay for Inhibitors of GCN5L2. GCN5L2 HAT assay, ThioGlo1 CoA-SH fluorescence. Potency, µM (top dose mostly 58.9 µM), hits mostly inhibitors. 0.21% of 390,000 active. AID 504327, 2011
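GCN5L2 (20nM final) in 50mM HEPES, 0.1mM EDTA pH 7.5, 0.01% Tween-20 was preincubated 15 min at room temperature with compound, then given ThioGlo1 (50uM), H3(1-25) peptide (75uM) and acetyl-CoA (70uM); CoA-thiol fluorescence (Ex340/Em540) was read at 0 and 20 min.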
Sfp PPTase inh: qHTS Assay for Inhibitors of Bacillus subtilis Sfp phosphopantetheinyl transferase (PPTase) | 4'-phosphopantetheinyl transferase ffp (Bacillus subtilis), Q9F4F7 | Potency, µM, hits mostly inhibitors | 3.5% of 310,000 active | AID 1490, 2009 | Biochemical Sfp PPTase activity, qHTS;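 also: the enzyme is Sfp with the accession as filed and its product quenches rhodamine fluorescence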
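After 15 min at room temperature with compound, 15 nM Sfp received 5 uM rhodamine-CoA plus 12.5 uM BHQ-2-ybbR (50 mM Hepes pH 7.6, 10 mM MgCl2). Rate came from the fluorescence difference over 30 min, ex 525/em 598 nm.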
VDR inhibitor: Inhibitors of the vitamin D receptor (VDR): qHTS | Vitamin D3 receptor (Homo sapiens), P11473 | 0.93% of 400,000 active | VDR-SRC2-3 peptide fluorescence polarization, 2 h | AID 504847, 2011 | Potency, µM, hits mostly inhibitors
Target sequence (P11473 whole entry, looked up): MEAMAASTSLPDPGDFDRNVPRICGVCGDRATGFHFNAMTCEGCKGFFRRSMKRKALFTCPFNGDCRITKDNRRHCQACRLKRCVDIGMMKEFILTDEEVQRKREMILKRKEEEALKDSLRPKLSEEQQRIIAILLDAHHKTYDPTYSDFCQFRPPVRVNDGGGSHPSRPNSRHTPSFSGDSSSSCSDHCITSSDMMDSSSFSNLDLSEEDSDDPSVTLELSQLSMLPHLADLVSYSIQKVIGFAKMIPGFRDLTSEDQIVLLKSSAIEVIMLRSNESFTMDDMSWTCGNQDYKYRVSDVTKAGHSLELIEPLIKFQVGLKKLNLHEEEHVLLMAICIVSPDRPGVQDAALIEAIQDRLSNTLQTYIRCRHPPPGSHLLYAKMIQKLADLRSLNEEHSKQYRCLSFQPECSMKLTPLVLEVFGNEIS
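After 23 nl compound addition and a short centrifugation, plates sat for 2 hours at ambient temperature; polarization of fluorescence then indicated loss of VDR binding to peptide SRC2-3.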
GLS inhibitor: qHTS for Inhibitors of Glutaminase (GLS); Glutaminase kidney isoform, mitochondrial (Homo sapiens), O94925; GLS enzymatic activity, qHTS titration; Potency, µM (doses to about 45.5 µM), hits mostly inhibitors; 0.21% of 410,000 active; AID 624170, 2012
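hKGA in 45 mM KH2PO4 (pH 8.2), 0.02% Tween-20 with compound, then 1mM L-Glutamine (stock as added) plus glutamate oxidase/HRP/Amplex red coupling mix. Fluorescence read initially and after 30 min at RT; signal change reflects glutamate formation.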
TrxR1 inh: qHTS Assay for Inhibitors of Mammalian Selenoprotein Thioredoxin Reductase 1 (TrxR1): qHTS. 1% of 390,000 active. Thioredoxin reductase 1, cytoplasmic (Rattus norvegicus), O89049. AID 588453, 2011. recombinant rTrxR1, NADPH fluorescence consumption, selenite substrate. Potency, µM (top dose mostly 114 µM), most hits filed as inhibitors; also: nearly all actives have a fitted effect of over 65% in size
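Rat TrxR1 (90 nM in the dispensed reagent) was pre-reduced with 400 uM NADPH for 5 min at room temperature, then incubated with compound for 15 min. After 400 uM selenite was added, NADPH fluorescence (Ex 340/Em 450 nm) was followed for 8 min.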
TrxR1 substrate: qHTS Assay for Substrates of Mammalian Selenoprotein Thioredoxin Reductase 1 (TrxR1): qHTS | 0.01% of 390,000 active | AID 588456, 2011 | Potency, µM (top dose mostly 114 µM) | purified TrxR1 substrate turnover, NADPH consumption readout | Thioredoxin reductase 1, cytoplasmic (Rattus norvegicus), O89049; also: nearly all actives have a fitted effect of over 50% in size
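Rat TrxR1, dispensed at 90 nM, was prereduced with 400 uM NADPH (final) for 5 min at ~22 deg C, then incubated with compound 15 min before 400 uM selenite. A first-read NADPH fluorescence drop versus no-compound background flagged substrates.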
A number is an active result; – = inactive; ? = inconclusive; · = no result shown; ! = not active in a repeat; [ ] = remark or other dose. Calls follow the shape of the dose curve; as a rule, active = well fitted curve in the direction sought with a large enough effect; inconclusive = small, poorly fitted or top-dose-only effect, or another doubt; inactive = no such curve, though single readings can be large; an effect the other way counts as inactive or inconclusive.

SMILES | KAT2A inh | Sfp PPTase inh | VDR inhibitor | GLS inhibitor | TrxR1 inh | TrxR1 substrate
COc1ccc(C(=O)NNc2ccccc2)cc1 | – | – | – | – | – | –
COc1ccc(NC(=O)CCCn2c(=O)c3sccc3n(Cc3ccc(C)cc3C)c2=O)cc1 | – | 50µM | – | – | – | –
CN(C)Cc1cc(C(C)(C)C)c(O)c(C(C)(C)C)c1 | – | – | – | – | 8.9µM | –
CCOC(=O)c1c(NC(=S)NCC2CCCO2)sc(C)c1C (stereo not drawn) | – | 22.4µM | 89.1µM | ? | – | –
CN1CCN(c2cc(N3CCN(C(=O)c4ccco4)CC3)c3c4c(onc24)-c2ccccc2C3=O)CC1 | – | 15.8µM | – | – | – | –
COc1ccc(NC2C=CS(=O)(=O)C2)cc1 (stereo not drawn) | · | – | – | – | 16µM | –
COc1ccc(C2=CC(=O)C[C@H](c3ccc(F)cc3)C2)cc1OC | – | · | – | – | – | –
COC(=O)CCS(=O)(=O)c1nc(-c2ccccc2)cc(C(F)(F)F)n1 | – | – | 20µM | – | 18µM | –
Cc1ccc2nc(N(Cc3cccnc3)C(=O)c3ccc4c(c3)OCCO4)sc2c1 | – | · | – | – | – | –
COc1cccc(C(=O)N2CCN(Cc3ccccn3)CC2)c1 | – | 44.7µM | – | – | – | –
Fc1ccc2cc(-c3ccsc3)ncc2c1 | – | · | – | – | – | –
N[C@@H](CO)C(=O)O | – | 63µM! | – | · | · | ·
CCCCn1nnnc1C(CCSC)N1CCN(C/C=C/c2ccccc2)CC1 (stereo not drawn) | · | · | · | – | · | ·
COC(=O)CCSc1cc([N+](=O)[O-])cc2c1c(C1OCCO1)nn2-c1ccccc1 | – | – | – | – | – | –
CN1/C(=C\C(=O)CSc2nnc(N)s2)C(C)(C)c2ccccc21 | – | – | – | – | – | –
CCc1cccc(C)c1NS(=O)(=O)c1cc2[nH]c(=O)c(=O)[nH]c2cc1C | – | · | – | – | – | –
O=C1C2C3C=CC(CNS(=O)(=O)c4ccccc4[N+](=O)[O-])(O3)C2C(=O)N1c1ccccc1 (stereo not drawn) | – | 28µM | – | – | 18µM | –
Cc1cccc(CS(=O)(=O)c2ncc(Cl)c(C(=O)NCc3ccc4c(c3)OCO4)n2)c1 | – | – | ? | – | – | –
Cc1sc2ncnc(SCC(=O)N(C(C)C)C(C)C)c2c1C | – | – | – | – | – | –
CN1/C(=C\C(=O)CSc2cccc[n+]2[O-])C(C)(C)c2ccccc21 | – | 16µM | – | – | – | –
S=c1[nH]nc(-c2cccnc2)n1/N=C/C=C/c1ccco1 | ? | 16µM | – | – | – | –
COC(=O)c1ccccc1NC(=O)CC(=O)Nc1ccccc1C(=O)OC | – | – | – | – | – | –
O=c1o[nH]c(-c2ccccc2)c1C=Nc1ccc(Cl)cc1 | – | – | – | – | – | –
Cc1ccc(N(Cc2cc3ccc(C)cc3[nH]c2=O)C(=O)c2ccco2)cc1 | – | 22.4µM | ? | – | ? | –
COc1ccc(N2CC(NC(=O)COc3ccccc3C)CC2=O)cc1OC (stereo not drawn) | – | · | – | – | – | –
SMILES | KAT2A inh | Sfp PPTase inh | VDR inhibitor | GLS inhibitor | TrxR1 inh | TrxR1 substrate
COc1ccc(Cn2c(SCc3ccccc3C)nc3cc(OC)c(OC)cc3c2=N)cc1 | – | 1.26µM | · | · | · | ·
O=C1NC(=Nc2ccc(O)cc2)S/C1=C/c1ccco1 | – | – | – | – | – | ?
COC(=O)N/N=C(\C)c1ccc(OC(F)F)cc1 | – | – | – | – | – | –
Cc1ccc(-c2ccc(/C=N/N=C3/NC(=O)C(CC(=O)O)S3)o2)c([N+](=O)[O-])c1 (stereo not drawn) | – | 20µM | ? | – | – | ?
Cc1nc(C#N)c(N/N=C/c2cccc(Cl)c2)o1 | – | – | ? | – | ? | –
COc1ccc(Cn2nc3n(c2=O)-c2ccccc2OC3)cc1 | – | · | – | – | –[11.4 µM] | –
